This is an account of results in PubChem BioAssay (NCATS).

Results filed as inconclusive are left out. Entries that show only a call come without a potency. Calls of active or inactive are those of the source. Calls follow the shape of the dose curve; as a rule, active = well fitted cell-killing curve with a large enough effect; inconclusive = small, poorly fitted or top-dose-only effect; inactive = no such curve, though single readings can be large or run the other way.
Potency is read from the fitted curve at half-maximal effect.

This experiment can be described thus: Cell Viability - LYMP2-001 (AID 921). Also: nearly all actives have a fitted effect of over 70% in size. As to conditions: LYMP2-001 lymphoblastoid cell viability; series mostly up to 92.2 µM. An excerpt: NIH Chemical Genomics Center [NCGC]
NIH Molecular Libraries Screening Centers Network [MLSCN]
National Institutes of Environmental Health Sciences [NIEHS]
National Toxicology Program [NTP]
We have developed a 1536-well cell-based assay for quantitative high throughput screening (qHTS) against a number of cell lines to determine in vitro cytotoxicity of small molecules. This particular assay uses a human lymphoblastoid cell line (LYMP2-001) purchased from Coriell Institute for Medical Research.
NCGC Assay Protocol Summary:
The CellTiter-Glo luminescent cell viability assay (Promega) is a homogeneous method to measure the number of viable cells in culture. The end point readout of this assay is based on quantitation of intracellular ATP, an indicator of metabolic activity, using the luciferase reaction. Luciferase catalyzes the oxidation of beetle Luciferin to oxyluciferin and light in the presence of ATP. The luminescent signal is proportional to amount of ATP present.
Using the CellTiter-Glo luminescent cell viability assay, the amount of cellular ATP was measured in the lymphoblastoid cell line with complete culture medium following compound treatment for 24 hours. The assay was performed in opaque white Kalypsys 1536-well plates. In the screen, tetraoctylammonium bromide was used as positive control. Library compounds were measured for their ability to cause acute toxicity in the cell line, as reflected by a decrease in intracellular ATP levels, in a concentration-dependent manner. […] AC50 values were determined from concentration-response data modeled with the standard Hill equation.
qHTS protocol for CellTiter Glo lymphoblastoid cellular assay
[Step] [Parameter] [Value] [Description]
1. Reagent; 5 uL; 2500 lymphoblastoid cells/well
2. Time; 5 hr; 37 C incubation
4. Controls; 23 nL; Tetraoctylammonium bromide 6.4pM to 92 uM
5. Time; 24 hr; 37 C incubation
6. Reagent; 5 uL; CellTiter Glo reagent
7. Time; 30 min; Room Temperature
8. Detection; Luminescence; Viewlux plate reader
Keywords: cell viability, cytotoxicity, lymphoblastoid cell line, luminescence, NTPHTS, NTPHTS_NCGC, NIEHS, DSSTox, MLSMR, MLSCN, NIH Roadmap, qHTS, NCGC
As for `[O-][N+](=Nc1ccccc1)c1ccccc1`, the Potency entry was “inactive”.

With `CCOC(C)OCC`, the Potency entry is “inactive”.

As to `C[C@H]1O[C@@H](O[C@H]2[C@@H](O)C[C@H](O[C@H]3[C@@H](O)C[C@H](O[C@H]4CC[C@@]5(C)[C@H](CC[C@@H]6[C@@H]5C[C@@H](O)[C@]5(C)[C@@H](C7=CC(=O)OC7)CC[C@]65O)C4)O[C@@H]3C)O[C@@H]2C)C[C@H](O)[C@@H]1O`, the Potency was 0.316 µM (active).

For `Cc1ccc(S(=O)(=O)O)cc1C`, the Potency result is “inactive”.

`O=P(O)(O)O`: the Potency entry is “inactive”.

As to `c1ccc2ccccc2c1`, the Potency entry was “inactive”.

With `CC1=CC(=O)NS(=O)(=O)O1`, the Potency result was “inactive”.

With `C=C1C(CCl)(CCl)C2(Cl)C(Cl)C(Cl)C1(Cl)C2(Cl)Cl` (centres undefined), the Potency is 39.8 µM (active).

Regarding `CC(C)O`, the Potency result is “inactive”.

`NC(N)=O`: the Potency result is “inactive”.

As for `CC[C@H]1OC(=O)[C@H](C)[C@@H](O[C@H]2C[C@@](C)(OC)[C@@H](O)[C@H](C)O2)[C@H](C)[C@@H](O[C@@H]2O[C@H](C)C[C@H](N(C)C)[C@H]2O)[C@](C)(O)C[C@@H](C)CN(C)[C@H](C)[C@@H](O)[C@]1(C)O`, the Potency result is “inactive”.

`OCC(O)CO`: the Potency result is “inactive”.

Take `COC(=O)c1ccccc1O`: the Potency result is “inactive”.

With `CC1=CCC2CC1C2(C)C` (centres undefined), the Potency entry is “inactive”.

As for `CO`, the Potency entry is “inactive”.

Consider `Oc1ccc(/C=C/c2cc(O)cc(O)c2)cc1`, for which the Potency result was “inactive”.

As for `OCc1ccccc1`, the Potency result was “inactive”.

With `OCl`, the Potency result was “inactive”.

Take `NCCN`: the Potency entry was “inactive”.

With `Nc1ncnc2c1ncn2[C@H]1CC[C@@H](CO)O1`, the Potency result was “inactive”.

For the molecule `ClC(Cl)Cl`, the Potency entry is “inactive”.

For the molecule `C/C=C/C=C/C(=O)O`, the Potency result was “inactive”.

For `C[C@H](CCC(=O)O)[C@H]1CC[C@H]2[C@@H]3CC[C@@H]4C[C@H](O)CC[C@]4(C)[C@H]3C[C@H](O)[C@]12C`, the Potency entry was “inactive”.

For the molecule `O=c1n(CC2CO2)c(=O)n(CC2CO2)c(=O)n1CC1CO1` (centres undefined), the Potency was 31.6 µM (active).

For the molecule `OB(O)O`, the Potency entry is “inactive”.

Regarding `Oc1cccc(O)c1O`, the Potency entry is “inactive”.

In the case of `Nc1nccs1`, the Potency result is “inactive”.

For `Cc1ncc[nH]1`, the Potency entry was “inactive”.

Consider `C[C@H](CCC(=O)O)[C@H]1CC[C@H]2[C@@H]3[C@H](O)C[C@@H]4C[C@H](O)CC[C@]4(C)[C@H]3C[C@H](O)[C@]12C`, for which the Potency entry was “inactive”.

As to `CO/N=C(/C(=O)N[C@@H]1C(=O)N2C(C(=O)O)=C(COC(N)=O)CS[C@H]12)c1ccco1`, the Potency result was “inactive”.

As to `CCCCO`, the Potency result is “inactive”.

In the case of `Nc1ccc(N=Nc2ccccc2)c(N)n1`, the Potency result is “inactive”.

On to `CCCCC`, for which the Potency entry was “inactive”.

With `OC[C@H]1O[C@@H]2O[C@H]3[C@H](O)[C@@H](O)[C@@H](O[C@H]4[C@H](O)[C@@H](O)[C@@H](O[C@H]5[C@H](O)[C@@H](O)[C@@H](O[C@H]6[C@H](O)[C@@H](O)[C@@H](O[C@H]7[C@H](O)[C@@H](O)[C@@H](O[C@H]1[C@H](O)[C@H]2O)O[C@@H]7CO)O[C@@H]6CO)O[C@@H]5CO)O[C@@H]4CO)O[C@@H]3CO`, the Potency result was “inactive”.
